According to PubChem BioAssay (NCI):
Compounds without any hit were thinned out: in the full panel of roughly 83,000, 20% have a hit.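 Testing used 96-well plates and a 48-hour single-concentration exposure. Example: -40 means 40% of the starting cells died.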

How the values were obtained:
Experiment in all cases: NCI-60 one-dose screen, 48 h (100 = growth as untreated, 0 = no growth, -100 = all killed)
Conditions in all cases: 10 µM unless noted; active = growth percent below 10; inactive = the rest
SK-MEL-2 melanoma = test system: SK-MEL-2 melanoma
EKVX NSCLC = test system: EKVX NSCLC
SN12C renal = test system: SN12C renal
UO-31 renal = test system: UO-31 renal
TK-10 renal = test system: TK-10 renal
ACHN renal = test system: ACHN renal
CAKI-1 renal = test system: CAKI-1 renal
A498 renal = test system: A498 renal
CCRF-CEM leukemia = test system: CCRF-CEM leukemia
MOLT-4 leukemia = test system: MOLT-4 leukemia

Measured: growth

O=C(Nc1cccc2c(O)c(N=Nc3ccc(S(=O)(=O)Nc4nccs4)cc3)cc(N=Nc3ccc(S(=O)(=O)Nc4nccs4)cc3)c12)C(Cl)Cl
inactive: SK-MEL-2 melanoma 52.6% | EKVX NSCLC 90.5% | SN12C renal 111% | UO-31 renal 68.3% | TK-10 renal 122% | ACHN renal 57.4% | CAKI-1 renal 76.8% | A498 renal 85% | CCRF-CEM leukemia 72.5% | MOLT-4 leukemia 153%

COc1ccc(CNC(=O)C(O)C(Cc2ccccc2)NC(=O)c2[nH]c3ccccc3c(=O)c2C)cc1OC (stereo not given)
inactive: SK-MEL-2 melanoma 99.5% | EKVX NSCLC 99% | SN12C renal 103% | UO-31 renal 98.7% | TK-10 renal 93.6% | ACHN renal 108% | CAKI-1 renal 99.6% | A498 renal 113% | CCRF-CEM leukemia 108% | MOLT-4 leukemia 99.8%

CN(C)CCC=C1c2ccccc2C(C)(C)c2ccccc21
inactive: SK-MEL-2 melanoma 74.4% | EKVX NSCLC 110% | SN12C renal 71.2% | UO-31 renal 58.1% | TK-10 renal 98.3% | ACHN renal 90.5% | CAKI-1 renal 91.2% | A498 renal 91% | CCRF-CEM leukemia 49.6% | MOLT-4 leukemia 72.9%

Cc1ccc2c(c1)Sc1c(ccc3ccccc13)N2
inactive: SK-MEL-2 melanoma 116% | EKVX NSCLC 72.8% | SN12C renal 81.8% | UO-31 renal 60.1% | TK-10 renal 127% | ACHN renal 64.5% | CAKI-1 renal 73.4% | A498 renal 91.7% | CCRF-CEM leukemia 67.6% | MOLT-4 leukemia 32.4%
